# Experimental data as given in PubChem BioAssay (Tox21).
# A number with no mark means an inactive call. Results filed as inconclusive are left out. Where a call stands in place of a potency, no number is given. Active and inactive are the calls of the source. Unless noted, the call rests on the fitted dose curve; in most records, active means well fitted curve in the direction sought with a large enough effect in the repeat runs; inconclusive means weak or mixed curves; inactive means no such curve, though single readings can be large; an effect the other way counts as inactive or inconclusive.
# Tests used:
# [1] = A CellTox Green Cytotoxicity Assay to monitor cytotoxicity in HepG2 cells - 8 hour (AID 1224890); further: nearly all actives have a fitted effect of over 45% in size
# Procedure, shortened: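 Using 1536-well format, dye-containing HepG2 suspension was seeded, allowed 5 h at 37 C/5% CO2, dosed by pintool with compounds, positive and negative controls, and imaged for fluorescence across 40 h.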
# [2] = qHTS assay to identify small molecule antagonists of the estrogen receptor alpha (ER-alpha) signaling pathway using the BG1 cell line in the presence of 0.1 nM 17-beta-estradiol - cell viability counter screen (AID 1259241); further: nearly all actives have a fitted effect of over 40% in size
# Procedure, shortened: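 In this screen, hormone-deprived VM7Luc4E2 cells were seeded at 4,000 per well, dosed with compound and 0.1 nM estradiol final, and incubated 22 hr at 37C and 5% CO2; fluorogenic live-cell protease signal reported viability.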
# [3] = qHTS assay to identify small molecule antagonists of the androgen receptor (AR) signaling pathway using the MDA cell line in the presence of 0.5 nM R1881 - cell viability counter screen (AID 1259242); further: nearly all actives have a fitted effect of over 45% in size
# Procedure, shortened: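 Viability of MDA-kb2 cells was multiplexed with the luciferase AR readout; after 16 hr with compounds and R1881 at 0.5 nM final, CellTiter-Fluor fluorescence was recorded.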
# [4] = biological target: Estrogen receptor (Homo sapiens) (UniProt P03372); test: qHTS assay to identify small molecule antagonists of the estrogen receptor alpha (ER-alpha) signaling pathway using the BG1 cell line in the presence of 0.1 nM 17-beta-estradiol (AID 1259244); further: nearly all actives have a fitted effect of over 50% in size; further: potency means the concentration at half of the fitted maximal effect
# Procedure, shortened: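 Estradiol at 0.1 nM (final) stimulates the endogenous ER-alpha of VM7Luc4E2 cells carrying an ERE-driven luciferase; compounds are co-incubated 22 h at 37C and luciferase output quantified by luminescence.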
# [5] = qHTS assay to identify small molecule phospholipidosis (PLD) inducers (AID 1259344; active means well fitted curve in the direction sought with a large enough effect; an effect the other way counts as inactive or inconclusive)
# Procedure, shortened: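 Fluorescent phospholipid staining (LipidTOX Red) measured by automated microscopy in fixed HepG2 cells after 24 h treatment; nuclei counterstained with Hoechst 33342; amiodarone as reference inducer.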
# [6] = qHTS assay to identify small molecule HDAC inhibitors (AID 1259364); further: potency means the concentration at half of the fitted maximal effect;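 further: wild-type HCT-116 cells with endogenous class I/II HDAC activity; nearly all actives have a fitted effect of over 45% in size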; on activity change, negative = inhibition: top concentration of the series differs between compounds
# Procedure, shortened: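 Read-out: luminescence of HDAC-Glo I/II reagent, 30 min RT, reflecting class I/II deacetylase activity in whole HCT-116 cells pre-exposed 2 h to DMSO-dissolved compounds.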
# [7] = qHTS assay to identify small molecule HDAC inhibitors - cell viability counter screen (AID 1259365); further: series mostly up to about 92 µM; nearly all actives have a fitted effect of over 50% in size
# Procedure, shortened: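 Measured quantity is CellTiter-Glo luminescence from wild-type HCT-116 cells after compound incubation of 2hr at 37C, 5% CO2; reagent developed 30min at room temperature.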
# [8] = qHTS assay to identify small molecule agonists of the sonic hedgehog signaling (Shh) pathway - cell viability counter screen (AID 1259366); further: nearly all actives have a fitted effect of over 50% in size
# Procedure, shortened: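 In quantitative high-throughput format, 3T3 Gli1-Luc cells were exposed to compounds for 24hr and multiplexed for viability using CellTiter-Fluor, incubated 1hr at 37C before the fluorescence read.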
# [9] = qHTS assay to identify small molecule antagonists of the sonic hedgehog signaling (Shh) pathway - cell viability counter screen (AID 1259367); further: nearly all actives have a fitted effect of over 55% in size
# Procedure, shortened: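 Using CellTiter-Fluor, viability of Gli1-Luc reporter 3T3 cells is read by fluorescence in the wells used for the Shh luciferase assay. Treatment lasts 23 hr with conditioned medium, then reagent 1 hr at 37C.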
# [10] = biological target: Androgen receptor (Homo sapiens) (UniProt P10275); test: qHTS assay to identify small molecule antagonists of the androgen receptor (AR) signaling pathway using the MDA cell line in the presence of 0.5 nM R1881 (AID 1259243); further: nearly all actives have a fitted effect of over 50% in size; further: potency means the concentration at half of the fitted maximal effect
# Procedure, shortened: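 Reporter cells cultured without CO2 receive test chemicals, then 0.5 nM R1881 final; after 16 hr at 37C, ONE-Glo is added and light output recorded.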
# Estrogen receptor (Homo sapiens), sequence (P03372 whole entry, looked up): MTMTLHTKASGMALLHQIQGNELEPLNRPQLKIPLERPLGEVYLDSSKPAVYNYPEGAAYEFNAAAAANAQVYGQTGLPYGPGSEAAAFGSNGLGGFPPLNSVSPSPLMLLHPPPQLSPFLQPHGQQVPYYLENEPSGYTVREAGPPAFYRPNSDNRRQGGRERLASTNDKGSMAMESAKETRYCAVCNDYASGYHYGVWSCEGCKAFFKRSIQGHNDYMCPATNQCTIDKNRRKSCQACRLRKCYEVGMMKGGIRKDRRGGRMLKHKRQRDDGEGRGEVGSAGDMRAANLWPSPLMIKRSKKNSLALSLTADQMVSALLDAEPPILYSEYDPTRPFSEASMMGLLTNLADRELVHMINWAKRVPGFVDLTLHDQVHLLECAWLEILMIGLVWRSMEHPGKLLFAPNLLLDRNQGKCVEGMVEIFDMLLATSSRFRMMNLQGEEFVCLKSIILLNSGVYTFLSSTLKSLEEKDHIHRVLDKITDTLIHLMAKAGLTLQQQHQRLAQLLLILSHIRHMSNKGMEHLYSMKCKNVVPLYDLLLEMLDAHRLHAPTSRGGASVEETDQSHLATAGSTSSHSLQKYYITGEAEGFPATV
# Androgen receptor (Homo sapiens), sequence (P10275 whole entry, looked up): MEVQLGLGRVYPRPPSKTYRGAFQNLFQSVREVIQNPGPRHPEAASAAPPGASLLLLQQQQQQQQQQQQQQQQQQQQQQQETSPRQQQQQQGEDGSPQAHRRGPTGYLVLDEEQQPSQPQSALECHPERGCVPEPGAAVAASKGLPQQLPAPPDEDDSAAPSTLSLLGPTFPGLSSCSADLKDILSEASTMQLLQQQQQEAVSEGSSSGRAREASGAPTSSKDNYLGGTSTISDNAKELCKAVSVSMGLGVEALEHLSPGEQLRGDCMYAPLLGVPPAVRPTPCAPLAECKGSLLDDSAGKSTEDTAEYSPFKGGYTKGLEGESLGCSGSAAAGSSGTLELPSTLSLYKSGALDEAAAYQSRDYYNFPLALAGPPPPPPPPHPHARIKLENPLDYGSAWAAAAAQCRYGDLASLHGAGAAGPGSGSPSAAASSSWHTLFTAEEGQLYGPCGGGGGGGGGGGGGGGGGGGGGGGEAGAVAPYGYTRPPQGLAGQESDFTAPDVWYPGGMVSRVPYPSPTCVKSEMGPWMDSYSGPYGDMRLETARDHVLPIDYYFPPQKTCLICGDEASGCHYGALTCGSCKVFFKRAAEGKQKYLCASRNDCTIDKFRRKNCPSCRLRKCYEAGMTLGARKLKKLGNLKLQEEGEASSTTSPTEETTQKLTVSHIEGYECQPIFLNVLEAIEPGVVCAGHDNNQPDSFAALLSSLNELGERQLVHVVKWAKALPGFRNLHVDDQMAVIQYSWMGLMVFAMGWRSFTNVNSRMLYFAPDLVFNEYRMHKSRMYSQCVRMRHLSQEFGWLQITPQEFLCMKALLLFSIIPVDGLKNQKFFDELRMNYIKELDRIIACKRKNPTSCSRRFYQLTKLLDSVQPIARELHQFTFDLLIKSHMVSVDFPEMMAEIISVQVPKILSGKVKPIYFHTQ
structure (smiles),measurement,setting,value
C[C@]12CCC(=O)C=C1CC[C@@H]1[C@@H]2CC[C@@]2(C)[C@H]1CC[C@]2(O)C(=O)CO,Potency,[1],inactive
same,Potency,[2],inactive
same,outcome,[3],inactive
same,Potency,[4],inactive
same,outcome,[5],inactive
same,Potency,[6],inactive
same,outcome,[7],inactive
same,Potency,[8],inactive
same,Potency,[9],inactive
OCCN(CCO)c1ccccc1,Potency,[1],inactive
same,Potency,[2],inactive
same,outcome,[3],inactive
same,Potency,[10],inactive
same,Potency,[4],inactive
same,Potency,[6],inactive
same,outcome,[7],inactive
same,Potency,[8],inactive
same,Potency,[9],inactive
Nc1cccc(S(=O)(=O)O)c1,Potency,[1],inactive
same,Potency,[2],inactive
same,outcome,[3],inactive
same,Potency,[10],inactive
same,Potency,[4],inactive
same,Potency,[6],inactive
same,outcome,[7],inactive
same,Potency,[8],inactive
same,Potency,[9],inactive
CCOC(=O)[C@H](CCc1ccccc1)N[C@@H](C)C(=O)N1Cc2cc(OC)c(OC)cc2C[C@H]1C(=O)O,Potency,[1],inactive
same,Potency,[2],inactive
same,outcome,[3],inactive
same,Potency,[4],inactive
same,outcome,[5],inactive
same,Potency,[6],inactive
same,outcome,[7],inactive
same,Potency,[8],inactive
CCCCc1ccc2nc(NC(=O)OC)[nH]c2c1,Potency,[1],inactive
same,Potency,[2],inactive
same,outcome,[3],inactive
same,Potency,[10],inactive
same,Potency,[4],inactive
same,outcome,[5],inactive
same,Potency,[6],10.6 µM (active)
same,outcome,[7],inactive
same,Potency,[8],inactive
CN1CCN(N)CC1,Potency,[1],inactive
same,Potency,[2],inactive
same,outcome,[3],inactive
same,Potency,[10],inactive
same,Potency,[6],inactive
same,outcome,[7],inactive
same,Potency,[8],inactive
same,Potency,[9],inactive
CN1CCN(C2=Nc3cc(F)ccc3Cc3ccccc32)CC1,Potency,[1],inactive
same,Potency,[2],inactive
same,outcome,[3],inactive
same,Potency,[10],16.8 µM (active)
same,Potency,[4],inactive
same,Potency,[6],inactive
same,outcome,[7],inactive
same,Potency,[8],inactive
same,Potency,[9],inactive
C[C@@H]1CN(c2c(F)c(F)c3c(=O)c(C(=O)O)cn(C4CC4)c3c2F)C[C@H](C)N1,cytotoxicity increase,[1],-9.96% [at 15.8 µM]
same,"activity change, negative = cytotoxicity",[2],13.3% [at 19 µM]
same,"viability change, negative = cytotoxic",[3],2.13% [at 19 µM]
same,Potency,[10],inactive
same,"activity change, negative = inhibition",[4],0.469% [at 19 µM]
same,outcome,[5],inactive
same,"activity change, negative = inhibition",[6],-5.53% [at 19 µM]
same,"activity change, negative = cytotoxicity",[7],-3.08% [at 19 µM]
same,"viability change, negative = cytotoxic",[8],6.74% [at 19 µM]
same,"viability change, negative = cytotoxic",[9],-0.257% [at 19 µM]
Cc1ccsc1C(=CCCN1CCC[C@@H](C(=O)O)C1)c1sccc1C,Potency,[1],inactive
same,Potency,[2],inactive
same,outcome,[3],inactive
same,Potency,[10],inactive
same,Potency,[4],inactive
same,outcome,[5],inactive
same,Potency,[6],inactive
same,outcome,[7],inactive
same,Potency,[8],inactive
Cc1cccc(C)c1NC(=O)CN1CCCCCC1,Potency,[1],inactive
same,Potency,[2],inactive
same,outcome,[3],inactive
same,Potency,[4],inactive
same,outcome,[5],inactive
same,Potency,[6],inactive
same,outcome,[7],inactive
same,Potency,[8],inactive
same,Potency,[9],inactive
CNCCC(Oc1ccccc1OC)c1ccccc1 (configuration not stated),Potency,[1],inactive
same,Potency,[2],inactive
same,outcome,[3],inactive
same,Potency,[4],inactive
same,outcome,[5],inactive
same,Potency,[6],inactive
same,outcome,[7],inactive
same,Potency,[8],inactive
OCCN(CCO)CCN(CCO)CCO,Potency,[1],inactive
same,Potency,[2],inactive
same,outcome,[3],inactive
same,Potency,[10],inactive
same,Potency,[4],inactive
same,Potency,[6],inactive
same,Potency,[8],inactive
same,Potency,[9],inactive
CC1=C2[C@H](/C=C(\C)C(=O)O)CC[C@@H](C)[C@H]2CC1,Potency,[1],inactive
same,Potency,[2],inactive
same,outcome,[3],inactive
same,Potency,[10],31.8 µM (active)
same,Potency,[4],63.4 µM (active)
same,Potency,[6],inactive
CC1=C(CC(=O)O)c2cc(F)ccc2/C1=C\c1ccc(S(C)(=O)=O)cc1,Potency,[1],inactive
same,Potency,[2],inactive
same,outcome,[3],inactive
same,Potency,[10],inactive
same,Potency,[4],inactive
same,outcome,[5],inactive
same,Potency,[6],inactive
same,outcome,[7],inactive
Cc1ncc(CO)c(CN)c1O,Potency,[1],inactive
same,Potency,[2],inactive
same,outcome,[3],inactive
same,Potency,[10],inactive
same,outcome,[5],inactive
same,Potency,[6],inactive
same,outcome,[7],inactive
same,Potency,[8],inactive
NS(=O)(=O)c1cc(-c2nn[nH]n2)c(NCc2cccs2)cc1Cl,Potency,[1],inactive
same,Potency,[2],inactive
same,outcome,[3],inactive
same,Potency,[4],inactive
same,outcome,[5],inactive
same,Potency,[6],inactive
same,outcome,[7],inactive
same,Potency,[8],inactive
CCCOc1ccc2c(c1)CC[C@@H]1[C@@H]2CC[C@]2(C)C(OC)CC[C@@H]12 (some centres not stated),Potency,[1],inactive
same,Potency,[2],inactive
same,outcome,[3],inactive
same,Potency,[10],13.3 µM (active)
same,Potency,[6],inactive
same,outcome,[7],inactive
same,Potency,[8],inactive
same,Potency,[9],inactive
CCCCCCn1c(=O)c2c(ncn2C)n(C)c1=O,Potency,[1],inactive
same,Potency,[2],inactive
same,outcome,[3],inactive
same,Potency,[10],inactive
same,Potency,[4],inactive
same,Potency,[6],inactive
same,outcome,[7],inactive
same,Potency,[8],inactive
same,Potency,[9],inactive
CC(=O)OC(C)OC(C)=O,Potency,[1],inactive
same,Potency,[2],inactive
same,outcome,[3],inactive
same,Potency,[10],inactive
same,Potency,[6],inactive
same,outcome,[7],inactive
same,Potency,[8],inactive
CC(C)c1ccccc1,Potency,[1],inactive
same,Potency,[2],inactive
same,outcome,[3],inactive
same,Potency,[10],inactive
same,Potency,[4],inactive
same,Potency,[6],inactive
same,outcome,[7],inactive
same,Potency,[8],inactive
same,Potency,[9],inactive
O=Cc1ccc(O)c(O)c1O,Potency,[1],inactive
same,Potency,[2],inactive
same,outcome,[3],inactive
same,Potency,[10],inactive
same,Potency,[6],inactive
same,outcome,[7],inactive
N#CSCC(=O)O,Potency,[1],inactive
same,Potency,[2],inactive
same,outcome,[3],inactive
same,Potency,[10],inactive
same,Potency,[4],inactive
same,Potency,[6],inactive
same,outcome,[7],inactive
same,Potency,[8],inactive
same,Potency,[9],inactive
COc1ccccc1OCC(O)COC(N)=O (configuration not stated),Potency,[1],inactive
same,Potency,[2],inactive
same,outcome,[3],inactive
same,Potency,[4],inactive
same,outcome,[5],inactive
same,Potency,[6],inactive
same,outcome,[7],inactive
same,Potency,[8],inactive
same,Potency,[9],inactive
CC(=O)O[C@H]1CC[C@@]2(C)C(=CC[C@@H]3[C@@H]2CC[C@]2(C)C(C(C)=O)=CC[C@@H]32)C1,Potency,[1],inactive
same,Potency,[2],inactive
same,outcome,[3],inactive
same,Potency,[10],11.9 µM (active)
same,Potency,[4],inactive
same,Potency,[6],inactive
same,outcome,[7],inactive
COc1ccc(S(=O)(=O)Nc2nnc(CC(C)C)s2)cc1,Potency,[1],inactive
same,Potency,[2],inactive
same,outcome,[3],inactive
same,Potency,[4],inactive
same,outcome,[5],inactive
same,Potency,[6],inactive
same,outcome,[7],inactive
same,Potency,[8],inactive
same,Potency,[9],inactive
COc1ccccc1N1CCN(CCCNc2cc(=O)n(C)c(=O)n2C)CC1,Potency,[1],inactive
same,Potency,[2],inactive
same,outcome,[3],inactive
same,Potency,[4],inactive
same,outcome,[5],inactive
same,Potency,[6],inactive
same,outcome,[7],inactive
same,Potency,[8],inactive
same,Potency,[9],inactive
